Source: PubChem BioAssay
This is a sample that favours compounds with a hit; in the whole collection about 19% have one here.
HT1080 IDH1KD tx: qHTS for induction of synthetic lethality in tumor cells producing 2HG: qHTS for the HT-1080-IDH1KD cell line; HT-1080 IDH1 knockdown viability, ATP luminescence, 48 h; AID 686971, 2013; 2% of 360,000 active; Potency, µM (highest dose often 46.1 µM), for the others: top-dose activity, negative = toxicity, actives largely listed as cytotoxic;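 note: 0% = DMSO wells and -100% = cell-free medium wells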
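Luminescent ATP read-out (CellTiter-Glo, 10 min at room temperature) after 48 h compound exposure at 37 °C gave viability of IDH1-knockdown HT-1080 cells. Activity was normalised to DMSO and cell-free wells, then fitted as concentration-response curves.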
DT40 TDP1 no CPT: qHTS for Inhibitors of human tyrosyl-DNA phosphodiesterase 1 (TDP1): qHTS in cells in absence of CPT; 15% of 420,000 active; DT40 Tdp1-/- hTDP1 cells, no CPT, ATP luminescence, 48 h; AID 686978, 2013; Potency, µM (doses to about 46.2 µM), for inactives: at the highest dose activity change, negative = growth inhibition, hits mostly inhibitors; note: nearly all actives have a fitted effect of over 55% in size
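No-CPT arm: Tdp1-/-;hTDP1 DT40 cells (400/well) plus compounds, incubated ≥48 hr at 37 °C. Readout CellTiter-Glo luminescence.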
DT40 TDP1 CPT: qHTS for Inhibitors of human tyrosyl-DNA phosphodiesterase 1 (TDP1): qHTS in cells in presence of CPT; chicken DT40 Tdp1-/-;hTDP1 cells + 20 nM CPT, ATP luminescence, 48 h; Potency, µM (doses to about 46.2 µM), without a hit: at the top dose activity change, negative = growth inhibition, actives largely listed as inhibitors; 12% of 420,000 active; AID 686979, 2013; note: nearly all actives have a fitted effect of over 55% in size
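Chicken DT40 Tdp1-/- cells complemented with human TDP1, 400 cells/well, exposed to compounds plus 20 nM camptothecin for at least 48 h at 37 C; viability read as ATP content by CellTiter-Glo luminescence.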
KB-3-1 cytotox: qHTS assay for MDR1-selective chemotherapeutics: Primary screen using the parental adenocarcinoma cell KB-3-1 | 1.4% of 400,000 active | KB-3-1 viability, CellTiter-Glo ATP luminescence, 72 h | Potency, µM (series often up to 46.1 µM), usual class: cytotoxic; note: nearly all actives have a fitted effect of over 60% in size
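Multi-concentration cytotoxicity screen in KB-3-1 cells grown in DMEM lacking phenol red with 10% FBS. After 72 h at 37 °C with compound, ATP-dependent luminescence was recorded.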
KB-V1 MDR tox: qHTS assay for MDR1-selective chemotherapeutics: Primary screen using the drug-selected MDR subline cells KB-V1 | 3.4% of 400,000 active | KB-V1 MDR cells viability, CellTiter-Glo, 72 h | Potency, µM (series often up to 46.1 µM), usual class: cytotoxic; note: nearly all actives have a fitted effect of over 60% in size
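Drug-selected KB-V1 cells, grown in DMEM lacking phenol red with 10% FBS, receive compound titrations; after three days at 37 degrees C, surviving cell ATP is quantified by CellTiter-Glo luminescence and responses normalized and curve-fitted.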
HT1080-NT tox: qHTS for induction of synthetic lethality in tumor cells producing 2HG: qHTS for the HT-1080-NT fibrosarcoma cell line; HT-1080-NT fibrosarcoma viability, CellTiter-Glo ATP luminescence, 48 h; Potency, µM (doses to about 46.1 µM), for inactives: at the highest dose activity, negative = less viability, actives largely listed as cytotoxic; 1.6% of 360,000 active;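 note: NT is the 2HG producing partner of a matched IDH1 knockdown line; 0% = DMSO-treated cells and -100% = media-only wells without cells; nearly all actives have a fitted effect of over 55% in size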
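750 cells/well, RPMI + 5% FBS; 2 h settle, compound pin-transfer, 48 h at 37 degrees C. CellTiter-Glo 10 min RT, luminescence. Normalized to DMSO and media-only wells.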
The depositor's hits bear a star; i = inactive; u = inconclusive; x = not tested or not shown. Calls come from the whole dose curve; as a rule, active = well fitted curve in the direction sought with a large enough effect; inconclusive = small, poorly fitted or top-dose-only effect, or another doubt; inactive = no such curve, though single readings can be large; an effect the other way counts as inactive or inconclusive. Unless noted, % is set by controls: 0 for no effect and ±100 for the full control effect; potency is the fitted concentration of half-maximal effect.

SMILES	HT1080 IDH1KD tx	DT40 TDP1 no CPT	DT40 TDP1 CPT	KB-3-1 cytotox	KB-V1 MDR tox	HT1080-NT tox
O=C(c1cc2nc(-c3ccccc3)cc(-c3ccccc3)n2n1)N1CCN(C(=O)c2ccco2)CC1	-26.2%	14.6µM*	23.1µM*	u	20.6µM*	-28.9%
Cc1cc2nc(-c3nnnn3-c3c(C)cccc3C)c(=O)[nH]c2cc1C	1.7%	16.4µM*	u	i	i	1.6%
c1ccc(Cc2nn3c(COc4ccccc4)nnc3s2)cc1	-16.9%	18.4µM*	u	i	i	-17.2%
Cc1ccc(-c2cc(NC(=O)C(C)Oc3ccc(C)c(C)c3)on2)cc1 (stereo not drawn)	x	u	u	i	i	x
CCN1CCc2c(OCC(=O)N3N=C(c4cccs4)CC3c3ccc(F)cc3)cccc2C1=O (stereo not drawn)	u	18.4µM*	20.6µM*	u	u	u
COc1ccccc1Nc1cc(C)nc2nc(-c3ccccc3)nn12	x	u	16.4µM*	i	i	x
O=C(C(=O)N1CCCCC1)c1c(-c2ccccc2)[nH]c2ccccc12	25.9%	-21.5%	3.8%	i	i	14.6%
CC1CN(S(=O)(=O)c2cccc(C(=O)N(C)C3CCCCC3)c2)CC(C)O1 (stereo not drawn)	-4.6%	10.3µM*	18.4µM*	i	u	0.2%
CCc1ccc(C2N3CC4(C)CN2CC(c2ccccc2)(C3)C4=O)cc1 (stereo not drawn)	x	u	u	i	u	x
N=c1c2c(-c3ccccc3)c(-c3ccccc3)n(Cc3ccco3)c2ncn1CCCN1CCOCC1	13µM*	3.66µM*	u	20.6µM*	20.6µM*	u
Cn1cc([N+](=O)[O-])c(C(=O)Nc2nccs2)n1	u	13.3%	4.0%	i	i	u
CN1CCN(c2ccc(CNC(=O)C3Cc4c(-c5cccc(F)c5)ccnc4O3)cc2)CC1 (stereo not drawn)	u	20.6µM*	u	i	i	u
CCOc1ccc(S(=O)(=O)Nc2ccc3c(c2)c(C(C)=O)c(C)n3S(=O)(=O)c2ccc(OCC)cc2)cc1	x	5.17µM*	20.6µM*	x	x	x
Cc1ccc(-c2nc3ccccc3o2)cc1NC(=S)NC(=O)c1cc2ccccc2o1	u	14.6µM*	14.6µM*	8.2µM*	i	u
Cc1cccc(NC(=O)c2cccc(NC(=O)c3ccccc3)c2)n1	0.8%	u	4.11µM*	i	u	-10.5%
Cc1sc2ncnc(NCc3ccco3)c2c1C	-3.8%	16.4µM*	10.3µM*	6.51µM*	2.59µM*	-1.2%
CN(Cc1ccccc1)C(=O)Cn1ncc2c3ccccc3n(Cc3cccc(Cl)c3)c2c1=O	x	u	u	i	i	x
Cc1ccc(C(=O)OCC(=O)Nc2cc(C(C)(C)C)nn2-c2ccccc2)c(O)c1	-5.5%	u	u	i	i	-6.5%
O=C(Nc1cccc(-c2nc3ccccc3o2)c1)c1ccc(N2C(=O)C3C4C=CC(C4)C3C2=O)cc1 (stereo not drawn)	u	8.2µM*	7.31µM*	i	u	-13.6%
Cc1ccc(C(=O)NNC(=O)COC(=O)COc2ccccc2C#N)cc1	6.0%	-8.6%	1.7%	i	i	11.4%
COc1ccc(S(=O)(=O)c2c(C(=O)c3ccc(C)c(C)c3)cnc3ccc(F)cc23)cc1	x	6.51µM*	7.31µM*	i	i	x
Cc1ccc(N2CC(NC(=O)c3ccco3)CC2=O)cc1C (stereo not drawn)	x	-7.9%	-7.2%	x	x	x
CCOC(=O)c1c(C)[nH]c(C)c1S(=O)(=O)NCC(=O)NCc1ccccc1C	x	-15.0%	-12.1%	i	i	x
O=C(/C=C/c1cccs1)N1CCN(c2ccc(F)cc2)CC1	-3.8%	u	-13.8%	i	u	-5.3%
O=C(OCc1ccccc1)N1CCC2CC1c1ccc(-c3cccc(F)c3)cc12 (stereo not drawn)	-14.0%	u	u	i	u	-0.2%
SMILES	HT1080 IDH1KD tx	DT40 TDP1 no CPT	DT40 TDP1 CPT	KB-3-1 cytotox	KB-V1 MDR tox	HT1080-NT tox
O=C(NCCN1CCOCC1)c1ccc2c(c1)N(Cc1ccc(F)cc1)C(=O)CS2	-4.6%	3.4%	-9.6%	u	u	0.9%
COc1cccc(-c2nc(S(=O)(=O)c3ccccc3)c(N3CCCCC3)o2)c1	x	16.4µM*	u	i	i	x
CS(=O)(=O)c1ncc(N(Cc2ccco2)Cc2cccs2)c(C(=O)Nc2ccccc2F)n1	x	20.6µM*	u	i	i	x
COc1ccc(Cl)cc1NC(=O)CSC1=Nc2ccccc2C2=NC(CCC(=O)NCc3ccco3)C(=O)N12 (stereo not drawn)	x	u	u	i	i	x
CCOc1ccc(NS(=O)(=O)c2ccc(OCC)c3ncccc23)cc1	10µM*	10µM*	11.2µM*	u	13µM*	11.2µM*
Cc1ccc(-c2c[n+](CC(=O)Nc3cc(=O)n(C)c(=O)n3C)c3n2CCC3)cc1	-7.7%	14.6µM*	u	u	i	-5.0%
NC(=O)CSc1ccc(-c2ccc(F)cc2)nn1	4.0%	2.3%	1.7%	i	i	0.7%
CC1=Nc2cc(C(=O)NCCc3ccc(Cl)cc3)ccc2Sc2c(C)ccc(C)c21	x	x	x	2.59µM*	1.64µM*	x
CCOC(=O)c1ccccc1NC(=O)COC(=O)C(CC)Oc1ccccc1 (stereo not drawn)	1.8%	u	-9.4%	i	i	2.0%
CC(C)c1ccc(NC(=O)C(=O)C2C(=O)Nc3ccccc32)cc1 (stereo not drawn)	-0.9%	14.6µM*	20.6µM*	i	i	-0.3%
Cc1cccc(NS(=O)(=O)c2cccc(C(=O)N3CCCC(C(F)(F)F)C3)c2)c1 (stereo not drawn)	-6.7%	u	u	i	u	-0.1%
